Measurements: PubChem BioAssay AID1159580 (chemical genetic matrix, 2015)
Out of some 5,500 compounds screened, about 2,000 (36%) were called active. Another 18% or so got no clear call; they are omitted. No stated cut-off is given here; in the data, active means normalized growth mostly below about 0.91 (no sharp cut-off); inconclusive means no clear call, values can overlap the other calls; inactive means mostly above about 0.92. The list shows a part of the results.

Assay: chemical genetic growth profiling, strain panel (AID 1159580);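 further: tested at 20 µM; growth read once vehicle control cultures reached saturation at 30 °C; 1 = growth at the plate median or of vehicle wells; lower values mean less growth of the strain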
Details: growth OD

Measured: normalized growth

CC1(C)S[C@@H]2[C@H](NC(=O)Cc3ccccc3)C(=O)N2[C@H]1C(=O)O
inactive: S. cerevisiae deletion strains, locus YJR066W, strain TOR1, active compounds read low 0.941 | S. cerevisiae deletion strains, locus YKL009W, strain mrt4, active compounds read low 1 | S. cerevisiae deletion strains, locus YKL068W, active compounds read low 1 | S. cerevisiae deletion strains, locus YKL085W, strain MDH1 (second series), active compounds read low 1 | S. cerevisiae deletion strains, locus YKL085W, strain MDH1, active compounds read low 1 | S. cerevisiae deletion strains, locus YKL160W, strain elf1, active compounds read low 1.01 | S. cerevisiae deletion strains, locus YKL190W, strain CNB1, active compounds read low 1.01 | S. cerevisiae deletion strains, locus YKR001C, strain vps1, active compounds read low 1.01 | S. cerevisiae deletion strains, locus YKR026C, strain gcn3, active compounds read low 1.03 | S. cerevisiae deletion strains, locus YKR091W, strain srl3, active compounds read low 1.01 | S. cerevisiae deletion strains, locus YLL001W, strain dnm1, active compounds read low 1.03 | S. cerevisiae deletion strains, locus YLL026W, active compounds read low 1.02 | S. cerevisiae deletion strains, locus YLL041C, strain sdh2, active compounds read low 1.01 | S. cerevisiae deletion strains, locus YLR027C, strain aat2, active compounds read low 1.03 | S. cerevisiae deletion strains, locus YLR039C, strain RIC1, active compounds read low 1.04 | S. cerevisiae deletion strains, locus YLR058C, strain SHM2, active compounds read low 1 | S. cerevisiae deletion strains, locus YLR102C, strain apc9, active compounds read low 1.02 | S. cerevisiae deletion strains, locus YLR113W, strain HOG1, active compounds read low 0.986 | S. cerevisiae deletion strains, locus YLR221C, strain rsa3, active compounds read low 1.03 | S. cerevisiae deletion strains, locus YLR258W, strain gsy2, active compounds read low 1.03 | S. cerevisiae deletion strains, locus YLR262C, strain YPT6 (second series), active compounds read low 1 | S. cerevisiae deletion strains, locus YLR262C, strain YPT6, active compounds read low 1.02 | S. cerevisiae deletion strains, locus YLR268W, strain sec22, active compounds read low 1.02 | S. cerevisiae deletion strains, locus YLR320W, strain mms22, active compounds read low 1.04 | S. cerevisiae deletion strains, locus YLR330W, strain CHS5, active compounds read low 1 | S. cerevisiae deletion strains, locus YLR342W, strain FKS1 (second series), active compounds read low 1.01 | S. cerevisiae deletion strains, locus YLR342W, strain FKS1, active compounds read low 1.03 | S. cerevisiae deletion strains, locus YLR357W, strain rsc2, active compounds read low 1.03 | S. cerevisiae deletion strains, locus YLR370C, strain arc18, active compounds read low 1.03 | S. cerevisiae deletion strains, locus YLR371W, strain rom2, active compounds read low 1.02 | S. cerevisiae deletion strains, locus YLR384C, strain iki3, active compounds read low 1.03 | S. cerevisiae deletion strains, locus YLR418C, strain cdc73, active compounds read low 1.03 | S. cerevisiae deletion strains, locus YML016C, strain PPZ1, active compounds read low 1.01 | S. cerevisiae deletion strains, locus YML032C, strain rad52, active compounds read low 1.02 | S. cerevisiae deletion strains, locus YML120C, strain ndi1, active compounds read low 1.04 | S. cerevisiae deletion strains, locus YML124C, strain tub3, active compounds read low 1.02 | S. cerevisiae deletion strains, locus YMR058W, strain fet3, active compounds read low 1.01 | S. cerevisiae deletion strains, locus YMR078C, strain ctf18, active compounds read low 1.03 | S. cerevisiae deletion strains, locus YMR125W, strain sto1, active compounds read low 1.06 | S. cerevisiae deletion strains, locus YMR129W, active compounds read low 1.03 | S. cerevisiae deletion strains, locus YMR205C, strain PFK2, active compounds read low 1.03 | S. cerevisiae deletion strains, locus YMR223W, strain ubp8, active compounds read low 1.02 | S. cerevisiae deletion strains, locus YMR231W, strain pep5, active compounds read low 1.03 | S. cerevisiae deletion strains, locus YMR263W, strain SAP30, active compounds read low 1 | S. cerevisiae deletion strains, locus YMR307W, strain GAS1, active compounds read low 1.01 | S. cerevisiae deletion strains, locus YNL067W, strain RPL9B, active compounds read low 1 | S. cerevisiae deletion strains, locus YNL071W, strain lat1, active compounds read low 1.02 | S. cerevisiae deletion strains, locus YNL128W, strain TEP1, active compounds read low 1.01 | S. cerevisiae deletion strains, locus YNL183C, strain NPR1, active compounds read low 0.944 | S. cerevisiae deletion strains, locus YNL209W, strain ssb2, active compounds read low 1.02 | S. cerevisiae deletion strains, locus YNL233W, strain BNI4, active compounds read low 0.999 | S. cerevisiae deletion strains, locus YNL248C, strain rpa49, active compounds read low 1.03 | S. cerevisiae deletion strains, locus YNL250W, strain rad50, active compounds read low 1.02 | S. cerevisiae deletion strains, locus YNL271C, strain bni1, active compounds read low 1.02 | S. cerevisiae deletion strains, locus YNL298W, strain CLA4, active compounds read low 1.01 | S. cerevisiae deletion strains, locus YNL307C, strain MCK1, active compounds read low 1.03 | S. cerevisiae deletion strains, locus YNL322C, strain KRE1 (second series), active compounds read low 1.04 | S. cerevisiae deletion strains, locus YNR049C, strain mso1, active compounds read low 1.01 | S. cerevisiae deletion strains, locus YNR052C, strain pop2, active compounds read low 1.02 | S. cerevisiae deletion strains, locus YOL006C, strain TOP1, active compounds read low 1.02 | S. cerevisiae deletion strains, locus YOL012C, strain htz1 1.12 | S. cerevisiae deletion strains, locus YOL147C, strain pex11, active compounds read low 1.02 | S. cerevisiae deletion strains, locus YOR001W, strain rrp6, active compounds read low 1.04 | S. cerevisiae deletion strains, locus YOR061W, strain CKA2, active compounds read low 1.01 | S. cerevisiae deletion strains, locus YOR069W, strain VPS5, active compounds read low 0.998 | S. cerevisiae deletion strains, locus YOR070C, strain gyp1, active compounds read low 1.03 | S. cerevisiae deletion strains, locus YOR080W, strain dia2, active compounds read low 1.02 | S. cerevisiae deletion strains, locus YOR083W, strain WHI5, active compounds read low 0.987 | S. cerevisiae deletion strains, locus YOR106W, strain vam3, active compounds read low 1.03 | S. cerevisiae deletion strains, locus YOR136W, strain idh2, active compounds read low 1.02 | S. cerevisiae deletion strains, locus YOR144C, strain elg1, active compounds read low 1.02 | S. cerevisiae deletion strains, locus YOR184W, strain ser1, active compounds read low 1.06 | S. cerevisiae deletion strains, locus YOR231W, strain MKK1, active compounds read low 0.994 | S. cerevisiae deletion strains, locus YOR265W, strain rbl2, active compounds read low 1.01 | S. cerevisiae deletion strains, locus YOR270C, strain vph1, active compounds read low 1.13 | S. cerevisiae deletion strains, locus YOR290C, strain snf2, active compounds read low 1.03 | S. cerevisiae deletion strains, locus YOR316C, strain cot1, active compounds read low 1.02 | S. cerevisiae deletion strains, locus YPL051W, strain arl3, active compounds read low 1.03 | S. cerevisiae deletion strains, locus YPL055C, strain LGE1, active compounds read low 1.01 | S. cerevisiae deletion strains, locus YPL078C, strain atp4, active compounds read low 1.03 | S. cerevisiae deletion strains, locus YPL106C, strain sse1, active compounds read low 1.02 | S. cerevisiae deletion strains, locus YPL240C, strain hsp82, active compounds read low 1.02 | S. cerevisiae deletion strains, locus YPL256C, strain CLN2, active compounds read low 0.966 | S. cerevisiae deletion strains, locus YPR119W, strain clb2, active compounds read low 1.03 | S. cerevisiae deletion strains, locus YPR141C, strain kar3, active compounds read low 1.01 | S. cerevisiae deletion strains, locus YPR163C, strain tif3, active compounds read low 1.03 | S. cerevisiae deletion strains, locus YPR167C, strain met16, active compounds read low 1.02 | S. cerevisiae deletion strains, strain wtn01, active compounds read low 1.01 | S. cerevisiae strains, strain wild type, active compounds read low 1
